The text below walks through data of PubChem BioAssay AID1220 (Sanford-Burnham Center for Chemical Genomics, 2008).

Molecules are shown by their SMILES. About 1,300 (0.68%) of roughly 190,000 compounds were called active. The list comes from a sample in which actives are over-represented; it also holds similar structures and randomly drawn compounds. A number with no mark means an inactive call. Cut-off read from the data, not from the text of the source: active = inhibition above about 50%; inactive = the rest.

In the test the target is Mannose-6-phosphate isomerase (Homo sapiens) (UniProt P34949). Description: human PMI inhibitors, high substrate, primary screen, biochemical, fluorescence intensity, high mannose 6-phosphate (AID 1220). The note with it: recombinant PMI enzyme, coupled fluorescence intensity; at 20 µM; stronger effect = higher value.
Sequence of Mannose-6-phosphate isomerase (Homo sapiens) (P34949 whole entry, looked up): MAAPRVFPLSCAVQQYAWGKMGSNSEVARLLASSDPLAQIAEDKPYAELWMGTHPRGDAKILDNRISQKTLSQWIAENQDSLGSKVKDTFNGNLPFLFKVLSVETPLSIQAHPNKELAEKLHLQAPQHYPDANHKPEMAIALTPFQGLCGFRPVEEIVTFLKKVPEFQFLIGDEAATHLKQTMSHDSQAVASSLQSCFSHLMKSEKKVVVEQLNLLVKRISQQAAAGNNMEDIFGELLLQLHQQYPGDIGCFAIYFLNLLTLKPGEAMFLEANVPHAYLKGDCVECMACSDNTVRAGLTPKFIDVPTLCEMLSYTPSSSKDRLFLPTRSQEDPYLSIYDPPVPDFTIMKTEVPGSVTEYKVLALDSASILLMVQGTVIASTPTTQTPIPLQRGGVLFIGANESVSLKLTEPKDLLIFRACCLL
Turning to `CCC(C(=O)OCC(=O)Nc1ccc(OC)cc1OC)c1ccccc1` (stereo not drawn), the inhibition is 10.5%.

In the case of `CCOC(=O)N1CCN(C(=O)CS(=O)(=O)c2cn(Cc3ccccc3Cl)c3ccccc23)CC1`, the inhibition is 3.6%. For the compound `COc1ccc(C(=O)NC(=S)NNC(=O)c2ccc(NC(=O)C(C)C)cc2)cc1`, the inhibition is -10.9%.

Regarding `COc1ccc(N2CC(NC(=O)NC(C)(C)C)CC2=O)cc1` (stereo not drawn), the inhibition was 53.9% (active).

Regarding `CN(CCO)c1cc(N2CCCCC2)c2nonc2c1[N+](=O)[O-]`, the inhibition was 42.4%. On to `Cc1cc(NCCCn2ccnc2)n2nc(-c3ccc(F)cc3)cc2n1`, for which the inhibition is -14.3%.

In the case of `CC(=O)c1cccc(NC(=O)c2ccco2)c1`, the inhibition was 2.7%. Turning to `COc1ccc(CC(=O)N2CCN(c3ccccn3)CC2)cc1`, the inhibition is 8.3%. Then `O=C(COc1cccc2cccnc12)Nc1ccccc1`, with 5.4%; and `CC(C)CCNC(=S)Nc1ccccc1F`, with -14.2%; and `Cc1nc2sccn2c1-c1csc(NCc2ccccc2)n1`, with 34.1%. `NC1=NC(=O)C(CC(=O)NCc2ccccc2)S1` (stereo not drawn): the inhibition was -10.3%. Then `O=[N+]([O-])c1ccc(O)c(C=Nc2ccc3oc(Cc4ccc(Cl)cc4)nc3c2)c1`, with 61.1% (active); and `CC(=O)N1C(=O)C2(C(C#N)=C(N)Oc3c2c(C)nn3-c2ccccc2)c2ccccc21` (stereo not drawn), with 62.8% (active). As for `CC(=O)Nc1ccc(NC(=O)CCC(=O)OCC(=O)c2ccc(C)c([N+](=O)[O-])c2)cc1`, the inhibition is -5.6%.

Regarding `COc1cc2c(=O)c(-c3ccc(O)cc3)coc2cc1OC1OC(CO)C(O)C(O)C1O` (stereo not drawn), the inhibition is 12.9%. As for `Oc1c(C(c2ccccn2)N2CCC(Cc3ccccc3)CC2)cc(Cl)c2cccnc12` (stereo not drawn), the inhibition was 58.9% (active).

As for `CCCC(=O)OCCNc1cc(Sc2nc3ccccc3[nH]2)c2nonc2c1[N+](=O)[O-]`, the inhibition was 33%. The figure for `COc1cc(SC)ccc1C(=O)N1CCN(c2ccc(O)cc2)CC1` is 55.8% (active); for `COc1ccccc1NC(=O)CN1CCC(n2c(C)nc3cc(F)ccc32)CC1` it is -4.8%.

On to `Cc1cc(=O)n2ccsc2n1`, for which the inhibition was -2.4%.

As to `O=C(Cn1cncn1)NCCC(c1ccccc1)c1ccccc1`, the inhibition is 5.2%.

Take `Cc1ccc(NC(=O)CN(C)S(=O)(=O)c2cccc3cccnc23)cc1`: the inhibition was 15.3%. `COc1ccc(-n2c(CSc3nc(C)cc(C)n3)nnc2SCC(=O)Nc2nccs2)cc1`: the inhibition is 1.3%. For the compound `O=C(CN1CCN(c2ccccc2)CC1)Nc1ccc2c(c1)OCCO2`, the inhibition is -3.7%. For `COc1ccccc1NC(=S)NNC(=S)Nc1ccc(OC(F)F)cc1`, the inhibition was 5.4%. For the compound `CCC(C)(C(=O)NC1CCCCC1)N(C(=O)C1CCC(=O)N1)c1ccc(C)cc1` (stereo not drawn), the inhibition is -0.7%.

On to `Nc1ccc2c(C(F)(F)F)cc(C(F)(F)F)nc2n1`, for which the inhibition was 53.7% (active). The figure for `CC(C)CN1C(=O)/C(=C(/C#N)C(=O)NC2CCCCC2)c2ccccc21` is 20%; for `N#Cc1cnc2c(-c3ccccc3)c(-c3ccccc3)nn2c1N` it is 15.3%; for `O=C(NCc1ccccc1)C1=C[C@@H](c2ccccc2)C[C@@H](OCc2ccc(CO)cc2)O1` it is 61.7% (active). Consider `O=[N+]([O-])c1cc(-c2ccc(C(=S)N3CCOCC3)o2)ccc1Cl`, for which the inhibition is 61% (active). As to `Cc1ccccc1OCCOc1ccccc1C=C(C#N)C#N`, the inhibition was 16.3%.

As for `COc1ccc(C(=O)/C=C/c2ccccc2)c(O)c1`, the inhibition was 5.8%. On to `CC(C)(C)NCCCCOc1ccc(F)cc1`, for which the inhibition is 4.1%. For the compound `Cc1ccc(-c2cc(-c3ccccc3)nc(Cl)n2)cc1`, the inhibition was 12.5%. Then `O=C1CCCC2=C1C(c1ccc(O)c(O)c1)c1c(ccc3ncccc13)N2` (stereo not drawn), with 52.9% (active). As for `CC(=O)c1cc2c(cc1NC(=O)CN1CCN(c3ccc(F)cc3)CC1)OCO2`, the inhibition is 5.5%.

Take `CCOc1cc(N2CCOCC2)c(OCC)cc1NC(=O)CCC1CCCC1`: the inhibition was 17.2%.

Consider `COc1ccc(CCN2C(=O)CC(NCc3ccc4c(c3)OCO4)C2=O)cc1OC` (stereo not drawn), for which the inhibition was 51% (active). For `O=C(CO/N=C/c1ccc(OC(F)F)cc1)NC1CCCC1`, the inhibition is 0.6%. For the compound `COc1cc(OC)cc(C(=O)OCC(=O)Nc2ccc(N3CCCCC3)cc2)c1`, the inhibition was -11.3%. Turning to `CC/C(=N/OC(=O)c1cccc(C)c1)C(=O)c1cccs1`, the inhibition was -0.6%.

Regarding `Cc1cc(O)ccc1Nc1nc(-c2sc(N)nc2C)cs1`, the inhibition is 2%.

For `CCOC(=O)c1c(C)oc2c1c(C(c1cccnc1)N1CCN(C)CC1)c(O)c1ccccc12` (stereo not drawn), the inhibition is 28.8%. As for `COc1cc(C=C(c2nc3ccccc3s2)c2nc3ccccc3s2)ccc1O`, the inhibition is 34.4%.

In the case of `COc1ccc(/C=C2\SC(=O)N(CCC(=O)Nc3ccc(S(=O)(=O)Nc4nccs4)cc3)C2=O)cc1`, the inhibition is 8.6%. As for `Fc1ccccc1N1CCN(c2nnnn2-c2ccccc2)CC1`, the inhibition was -2.8%.

As for `COc1ccc(C(NC(C)=O)c2cc(Cl)c3cccnc3c2O)cc1OC` (stereo not drawn), the inhibition is 55.7% (active). `CCc1ccc(C2CC(=O)N3CN(c4ccccc4)CSC3=C2C#N)cc1` (stereo not drawn): the inhibition is -47.1%. For the compound `CCCn1c(C)cc(C(=O)COc2ccc(C)nc2[N+](=O)[O-])c1C`, the inhibition was 3.2%. For the compound `Cc1cccc(C)c1N=Cc1c(C(F)(F)F)[nH][nH]c1=O`, the inhibition was 0.2%. Regarding `CC(C)(C)c1cc2cccnc2n1Cc1cccc(Cl)c1`, the inhibition is 1.9%. As for `Cc1ccc(OCCOc2ccc(Br)cc2/C=N\NC(N)=O)cc1`, the inhibition was 4%. Turning to `O=C(CCNS(=O)(=O)c1cccs1)NC1CCN(Cc2ccccc2)CC1`, the inhibition is 6.1%. As for `COC(=O)c1c(NC(=O)c2ccco2)sc(C(=O)N(C)C)c1C`, the inhibition was 1.2%. Take `CC(=O)OCCCNc1cc(Sc2ccc(Cl)cc2)c2nonc2c1[N+](=O)[O-]`: the inhibition was 56.3% (active). Then `CCCc1cc(C(=O)Cc2ccc(C(=O)OCC)o2)c(O)cc1O`, with -51.6%.

With `Fc1ccc(CNC(=S)NC2CCCCC2)cc1`, the inhibition is 8.4%.

Regarding `COc1ccc(NC(=S)NC(C)Cc2cccs2)cc1` (stereo not drawn), the inhibition is 3.7%. For the compound `CNCC(O)COc1cccc(OC)c1` (stereo not drawn), the inhibition is 9.8%. Turning to `NC1=Nc2cccc3cccc1c23`, the inhibition is 60% (active).

For `O=C(c1ccccc1)c1coc2c1C(=O)c1ccccc1C2=O`, the inhibition is 30.7%. The figure for `NC(=O)Cc1c[nH]c2cccc(O)c12` is 44.8%; for `CCOC(=O)c1c(NC(=O)c2cccs2)sc2c1CC(C)(C)OC2` it is 21.6%. In the case of `CS(=O)(=O)N1CCN(Cc2ccc([N+](=O)[O-])cc2)CC1`, the inhibition is 11.9%. As to `COCCCNC(=S)Nc1ccccc1C`, the inhibition was 15.8%. On to `Cc1c(C(=O)NC(C)CCc2ccccc2)cccc1[N+](=O)[O-]` (stereo not drawn), for which the inhibition was 10.1%.

Turning to `COc1cc(/C=N/N2CCOCC2)ccc1OCc1ccccc1`, the inhibition was -7.2%.

As for `O=C1/C(=C/c2ccco2)SC(=S)N1C1CCS(=O)(=O)C1` (stereo not drawn), the inhibition is 54.7% (active). The figure for `CCc1nc(N2CCOCC2)c(C#N)c2c1CCCC2` is 4.2%; for `CCOC(=O)c1ccc(NC2OC(=O)c3ccccc32)cc1` (stereo not drawn) it is -0.5%. For the compound `COC(=O)CNC(=O)c1cccc(Cl)c1`, the inhibition was -5%. The figure for `CCCn1c(C)cc(C)c(C#N)c1=O` is -3.4%. Turning to `CCOC(=O)c1c(C)n(C)c2ccc(O)c(CN3CCC(C)CC3)c12`, the inhibition was 22.9%. Turning to `CCN(CC)C(=O)CSc1nc(O)c(Cc2ccccc2)c(=O)n1-c1ccccc1`, the inhibition was -5.3%.

Take `CC1Cc2ccccc2N1C(=O)CSc1nnc(-c2ccccc2)c(-c2ccccc2)n1` (stereo not drawn): the inhibition is 37.9%. Then `CNC(=S)Nc1cccc2[nH]ncc12`, with 2.6%; and `CCCc1nc2c(sc3nc4c(cc32)COC(C)(C)C4)c(=O)n1CCN(C)C`, with 50.8% (active); and `O=C1c2cccc3c(O)ccc(c23)C(=O)N1Cc1ccco1`, with 64.3% (active).

With `Cn1c(=O)c(-c2ccccc2)nc2ccccc21`, the inhibition is 4.9%. Regarding `Cc1cc(C)c2c(N)c(C(=O)NNC(=O)c3ccccc3)sc2n1`, the inhibition is 2.3%. `Cc1ccc(OCC(=O)c2cc(C)n(-c3ccccc3)c2C)c([N+](=O)[O-])n1`: the inhibition is 21.3%. On to `COc1ccc(N2C(=O)CC(n3c(CCCCO)nc4ccccc43)C2=O)cc1` (stereo not drawn), for which the inhibition is -9.5%. Then `CCOC(=O)c1cc2c(ccn2C)n1Cc1ccccc1Cl`, with 50.5% (active). As for `O=C(NCc1ccco1)Nc1ccccc1Cl`, the inhibition was 5.5%. For `Fc1ccc(NC(=S)Nc2cccc3cnccc23)cc1`, the inhibition was -10.5%. The figure for `O=[N+]([O-])c1cc(C=Nc2ccc3ccccc3c2)ccc1Br` is 51.5% (active); for `C=CCc1ccccc1OCCNCc1ccccc1` it is 1%; for `O=C(O)C/C=C(\NC(=O)OCc1ccccc1)C(=O)OCc1ccccc1` it is -163%. As to `CN1C(=O)NC(c2ccccc2)C2=C1CN(c1ccc3ccccc3c1)C2=O` (stereo not drawn), the inhibition was 9.4%. Then `CCC(CO)NCc1ccc(OCC(=O)Nc2cccc(C(F)(F)F)c2)c(OC)c1` (stereo not drawn), with -1.3%; and `Cc1c2cnn(-c3ccccc3)c(=O)c2c(C)n1CCCC(=O)N1CCN(c2ncccn2)CC1`, with -2.5%.
